# Read-outs that look alike come from different tables or passages of the source.
# How the values were obtained:
# FYN = settings: concentration: 1 μM, replicates: in singlicate; n = 1
# GAK = settings: concentration: 1 μM, replicates: in singlicate; n = 1
# GCN2(Kin.Dom.2,S808G) = system: T1, GCN2(Kin.Dom.2,S808G); settings: concentration: 1 μM, replicates: in singlicate; n = 1
# T1 construct: gene EIF2AK4
# GRK1 = settings: concentration: 1 μM, replicates: in singlicate; n = 1
# GRK2 = system: T2, GRK2; settings: concentration: 1 μM, replicates: in singlicate; n = 1
# T2 construct: gene ADRBK1
# GRK3 = system: T3, GRK3; settings: concentration: 1 μM, replicates: in singlicate; n = 1
# T3 construct: gene ADRBK2
# GRK4 = settings: concentration: 1 μM, replicates: in singlicate; n = 1
# GRK7 = settings: concentration: 1 μM, replicates: in singlicate; n = 1
# GSK3A = settings: concentration: 1 μM, replicates: in singlicate; n = 1
# GSK3B = settings: n = 1
# HASPIN = system: T4, HASPIN; settings: concentration: 1 μM, replicates: in singlicate; n = 1
# T4 construct: gene GSG2
# HCK = settings: concentration: 1 μM, replicates: in singlicate; n = 1
# HIPK1 = settings: concentration: 1 μM, replicates: in singlicate; n = 1
# HIPK2 = settings: concentration: 1 μM, replicates: in singlicate; n = 1
# HIPK3 = settings: concentration: 1 μM, replicates: in singlicate; n = 1
# HIPK4 = settings: concentration: 1 μM, replicates: in singlicate; n = 1
# HPK1 = settings: concentration: 1 μM, replicates: in singlicate; n = 1
# HUNK = settings: concentration: 1 μM, replicates: in singlicate; n = 1
# ICK = settings: concentration: 1 μM, replicates: in singlicate; n = 1
# IGF1R = settings: concentration: 1 μM, replicates: in singlicate; n = 1
# [1] = concentration: 1 μM, replicates: in singlicate
# 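Note: KINOMEscan kinase panel screen.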
smiles,measurement,setting,value
CCOc1nccc(-c2c(-c3ccc(F)cc3)ncn2C2CCNCC2)n1 [SB-249175],%Inh,FYN,6%
same,%Inh,GAK,8%
same,%Inh,"GCN2(Kin.Dom.2,S808G)",40%
same,%Inh,GRK1,11%
same,%Inh,GRK2,3%
same,%Inh,GRK3,0%
same,%Inh,GRK4,15%
same,%Inh,GRK7,14%
same,%Inh,GSK3A,0%
same,%Inh,GSK3B; [1],49%
same,%Inh,HASPIN,0%
same,%Inh,HCK,0%
same,%Inh,HIPK1,59%
same,%Inh,HIPK2,44%
same,%Inh,HIPK3,44%
same,%Inh,HIPK4,6%
same,%Inh,HPK1,12%
same,%Inh,HUNK,0%
same,%Inh,ICK,65%
same,%Inh,IGF1R,0%
COc1cccc2c(-c3ccncc3)c(-c3ccc(F)cc3)nn12 [GW468513],%Inh,FYN,27%
same,%Inh,GAK,83%
same,%Inh,"GCN2(Kin.Dom.2,S808G)",18%
same,%Inh,GRK1,0%
same,%Inh,GRK2,0%
same,%Inh,GRK3,38%
same,%Inh,GRK4,0%
same,%Inh,GRK7,0%
same,%Inh,GSK3A,4%
same,%Inh,GSK3B; [1],3%
same,%Inh,HASPIN,15%
same,%Inh,HCK,0%
same,%Inh,HIPK1,0%
same,%Inh,HIPK2,0%
same,%Inh,HIPK3,10%
same,%Inh,HIPK4,4%
same,%Inh,HPK1,37%
same,%Inh,HUNK,18%
same,%Inh,ICK,9%
same,%Inh,IGF1R,9%
Nc1ncc(-c2ccc3nccc(-c4ccncc4)c3c2)cc1S(=O)(=O)N1CCCCC1 [GSK1693850],%Inh,FYN,0%
same,%Inh,GAK,11%
same,%Inh,"GCN2(Kin.Dom.2,S808G)",4%
same,%Inh,GRK1,21%
same,%Inh,GRK2,0%
same,%Inh,GRK3,0%
same,%Inh,GRK4,8%
same,%Inh,GRK7,11%
same,%Inh,GSK3A,22%
same,%Inh,GSK3B; [1],13%
same,%Inh,HASPIN,80%
same,%Inh,HCK,0%
same,%Inh,HIPK1,42%
same,%Inh,HIPK2,0%
same,%Inh,HIPK3,20%
same,%Inh,HIPK4,57%
same,%Inh,HPK1,50%
same,%Inh,HUNK,82%
same,%Inh,ICK,16%
same,%Inh,IGF1R,10%
Cc1cccc(Nc2nc(N[C@H]3CCCC[C@H]3N)ncc2C(N)=O)c1.Cl [GSK986310],%Inh,FYN,52%
same,%Inh,GAK,55%
same,%Inh,"GCN2(Kin.Dom.2,S808G)",72%
same,%Inh,GRK1,0%
same,%Inh,GRK2,0%
same,%Inh,GRK3,17%
same,%Inh,GRK4,6%
same,%Inh,GRK7,1%
same,%Inh,GSK3A,24%
same,%Inh,GSK3B; [1],19%
same,%Inh,HASPIN,18%
same,%Inh,HCK,0%
same,%Inh,HIPK1,0%
same,%Inh,HIPK2,0%
same,%Inh,HIPK3,21%
same,%Inh,HIPK4,0%
same,%Inh,HPK1,79%
same,%Inh,HUNK,0%
same,%Inh,ICK,16%
same,%Inh,IGF1R,0%
CSc1ccc(NC2=C(c3ccc(Cl)cc3)C(=O)NC2=O)cc1 [SB-317658],%Inh,FYN,4%
same,%Inh,GAK,12%
same,%Inh,"GCN2(Kin.Dom.2,S808G)",0%
same,%Inh,GRK1,2%
same,%Inh,GRK2,21%
same,%Inh,GRK3,12%
same,%Inh,GRK4,5%
same,%Inh,GRK7,26%
same,%Inh,GSK3A,37%
same,%Inh,GSK3B; 1 µM,0%
same,%Inh,HASPIN,0%
same,%Inh,HCK,32%
same,%Inh,HIPK1,2%
same,%Inh,HIPK2,3%
same,%Inh,HIPK3,7%
same,%Inh,HIPK4,6%
same,%Inh,HPK1,9%
same,%Inh,HUNK,4%
same,%Inh,ICK,19%
same,%Inh,IGF1R,3%
CN(C)CCOc1ccc(-c2cc(-c3ccc(Cl)c(O)c3)c(-c3ccncc3)[nH]2)cc1.Cl.Cl [SB-684387],%Inh,FYN,78%
same,%Inh,GAK,42%
same,%Inh,"GCN2(Kin.Dom.2,S808G)",0%
same,%Inh,GRK1,43%
same,%Inh,GRK2,0%
same,%Inh,GRK3,21%
same,%Inh,GRK4,0%
same,%Inh,GRK7,17%
same,%Inh,GSK3A,41%
same,%Inh,GSK3B; [1],10%
same,%Inh,HASPIN,18%
same,%Inh,HCK,51%
same,%Inh,HIPK1,2%
same,%Inh,HIPK2,0%
same,%Inh,HIPK3,1%
same,%Inh,HIPK4,4%
same,%Inh,HPK1,39%
same,%Inh,HUNK,0%
same,%Inh,ICK,0%
same,%Inh,IGF1R,0%
O=C(Nc1n[nH]c2nc(-c3ccccc3O)ccc12)C1CC1 [SB-711880],%Inh,FYN,0%
same,%Inh,GAK,0%
same,%Inh,"GCN2(Kin.Dom.2,S808G)",26%
same,%Inh,GRK1,49%
same,%Inh,GRK2,0%
same,%Inh,GRK3,0%
same,%Inh,GRK4,28%
same,%Inh,GRK7,12%
same,%Inh,GSK3A,87%
same,%Inh,GSK3B; 1 µM,53%
same,%Inh,HASPIN,0%
same,%Inh,HCK,0%
same,%Inh,HIPK1,27%
same,%Inh,HIPK2,7%
same,%Inh,HIPK3,0%
same,%Inh,HIPK4,0%
same,%Inh,HPK1,0%
same,%Inh,HUNK,0%
same,%Inh,ICK,26%
same,%Inh,IGF1R,0%
COc1cc(Nc2nccc(N3CCC(NS(=O)(=O)c4ccc(NC(C)=O)cc4)CC3)n2)cc(OC)c1OC [GSK1379825],%Inh,FYN,67%
same,%Inh,GAK,44%
same,%Inh,"GCN2(Kin.Dom.2,S808G)",0%
same,%Inh,GRK1,0%
same,%Inh,GRK2,62%
same,%Inh,GRK3,44%
same,%Inh,GRK4,0%
same,%Inh,GRK7,0%
same,%Inh,GSK3A,0%
same,%Inh,GSK3B; [1],10%
same,%Inh,HASPIN,0%
same,%Inh,HCK,0%
same,%Inh,HIPK1,0%
same,%Inh,HIPK2,0%
same,%Inh,HIPK3,15%
same,%Inh,HIPK4,0%
same,%Inh,HPK1,86%
same,%Inh,HUNK,0%
same,%Inh,ICK,0%
same,%Inh,IGF1R,0%
CN(c1ccc(NC(=O)N2CCN(CCCN3CCOCC3)CC2)cc1)c1ccnc(Nc2ccc(CS(C)(=O)=O)cc2)n1.Cl [GW830899],%Inh,FYN,18%
same,%Inh,GAK,59%
same,%Inh,"GCN2(Kin.Dom.2,S808G)",0%
same,%Inh,GRK1,0%
same,%Inh,GRK2,0%
same,%Inh,GRK3,0%
same,%Inh,GRK4,43%
same,%Inh,GRK7,0%
same,%Inh,GSK3A,0%
same,%Inh,GSK3B; [1],0%
same,%Inh,HASPIN,0%
same,%Inh,HCK,12%
same,%Inh,HIPK1,45%
same,%Inh,HIPK2,0%
same,%Inh,HIPK3,0%
same,%Inh,HIPK4,20%
same,%Inh,HPK1,47%
same,%Inh,HUNK,0%
same,%Inh,ICK,95.9%
same,%Inh,IGF1R,1%
COc1cccc(NC(=O)NCCNc2ccnc(Nc3ccc(F)cc3)n2)c1 [GSK1379879],%Inh,FYN,0%
same,%Inh,GAK,0%
same,%Inh,"GCN2(Kin.Dom.2,S808G)",0%
same,%Inh,GRK1,0%
same,%Inh,GRK2,0%
same,%Inh,GRK3,68%
same,%Inh,GRK4,0%
same,%Inh,GRK7,0%
same,%Inh,GSK3A,11%
same,%Inh,GSK3B; [1],16%
same,%Inh,HASPIN,0%
same,%Inh,HCK,0%
same,%Inh,HIPK1,0%
same,%Inh,HIPK2,0%
same,%Inh,HIPK3,7%
same,%Inh,HIPK4,0%
same,%Inh,HPK1,34%
same,%Inh,HUNK,11%
same,%Inh,ICK,10%
same,%Inh,IGF1R,0%

# Source: publication PMC5540273 (PLoS ONE, 2017)
